gsp antagonist – qHTS for Antagonists of gsp, the Etiologic Mutation Responsible for Fibrous Dysplasia/McCune-Albright Syndrome: qHTS | gsp-mutant cells, cAMP HTRF, 30 min | 340,000 tested, 0.4% active | Potency, µM (highest dose often 76.9 µM), for inactives: at the highest dose activity change, negative = inhibition, most hits filed as inhibitors; calls by dose curve; cell line not stated here;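 also: intracellular cAMP measured with PDE inhibitor Ro 20-1724 present during compound exposure; potency is read from the fitted curve at half-maximal effect; % is scaled to controls: 0 for no effect and ±100 for the full control effect; nearly all actives have a fitted effect of over 65% in size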
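Measurement of cellular cAMP by homogeneous time-resolved fluorescence following a 30 min compound exposure at 37C. The PDE inhibitor […] was present throughout; the assay buffer was DPBS with 0.05% BSA and 0.005% Tween 20.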
GRP78 ERSR act – qHTS for Inducers of the Endoplasmic Reticulum Stress Response (ERSR) in Human Glioma: qHTS. AID 602332, 2012. 420,000 tested, 0.02% active. Potency, µM, for the others: at the top dose activation, hits mostly activators. U87-MG GRP78 promoter luciferase reporter, 16 h; active = well fitted activation curve with a large enough effect; inconclusive = small, poorly fitted or top-dose-only effect; inactive = no such curve, though single readings can be large or run the other way; also: potency is read from the fitted curve at half-maximal effect; series mostly up to about 76 µM; % of control where 0% means no effect; nearly all actives have a fitted effect of over 35% in size
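Stably transfected U87-MG glioma cells carrying a GRP78-based luciferase sensor; 16 h compound incubation. Luminescence end-point read 10 min after Bright-Glo addition at room temperature.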
Akt phos inh – HTS Assay for Inhibitors of Akt Phophorylation: Primary Screen; Neuro2A IGF-stimulated pAkt S473 HTRF, 20 min; active compounds read low; activity change, % for hits at 50 µM; 360,000 tested, 0.32% active; in the data active = activity change below about -80%; inconclusive = mostly about -51% to -80%; also: % is scaled to controls: 0 for no effect and ±100 for the full control effect
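Neuro2A cells in DMEM with 0.5% FBS, overnight at 37 deg C, given compound at single 50 µM final, then IGF (6 nM final) for 20 min at 37 deg C. Lysed; phospho-Akt Ser473 by HTRF after 24 h, 665/615 ratio.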
gsp ag – qHTS for Agonist of gsp, the Etiologic Mutation Responsible for Fibrous Dysplasia/McCune-Albright Syndrome: qHTS; gsp mutant cells, cAMP HTRF, 30 min; Potency, µM (highest dose often 76.9 µM), for the others: top-dose activation (cAMP increase), actives largely listed as activators; 340,000 tested, 0.13% active; active = well fitted activation curve with a large enough effect; inconclusive = small, poorly fitted or top-dose-only effect, or another doubt; inactive = no such curve, though single readings can be large or run the other way; cell line not stated here;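 also: phosphodiesterase inhibitor Ro 20-1724 added with compounds to block cAMP breakdown; potency is read from the fitted curve at half-maximal effect; nearly all actives have a fitted effect of over 60% in size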
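Cells in DMEM/10% FBS with G418 were pretreated with compounds in DMSO plus […] (300 uM stock) for 30 min at 37C. cAMP was measured by HTRF (cAMP-d2 plus anti-cAMP antibody-K) after 30 min at room temperature.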
KCNH2 WT inh – qHTS for Inhibitors of KCHN2 3.1: Wildtype qHTS | U2OS, BacMam KCNH2, thallium flux FluxOr; active compounds read low | 340,000 tested, 0.37% active | Voltage-gated inwardly rectifying potassium channel KCNH2 (Homo sapiens), Q12809 | activity change, % at 1.84 µM;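 active = maximum activity change below -70%; inconclusive = maximum activity change between -70% and -50%; inactive = maximum activity change above -50%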; also: % is scaled to controls: 0 for no effect and ±100 for the full control effect
Target sequence (Q12809 whole entry, looked up): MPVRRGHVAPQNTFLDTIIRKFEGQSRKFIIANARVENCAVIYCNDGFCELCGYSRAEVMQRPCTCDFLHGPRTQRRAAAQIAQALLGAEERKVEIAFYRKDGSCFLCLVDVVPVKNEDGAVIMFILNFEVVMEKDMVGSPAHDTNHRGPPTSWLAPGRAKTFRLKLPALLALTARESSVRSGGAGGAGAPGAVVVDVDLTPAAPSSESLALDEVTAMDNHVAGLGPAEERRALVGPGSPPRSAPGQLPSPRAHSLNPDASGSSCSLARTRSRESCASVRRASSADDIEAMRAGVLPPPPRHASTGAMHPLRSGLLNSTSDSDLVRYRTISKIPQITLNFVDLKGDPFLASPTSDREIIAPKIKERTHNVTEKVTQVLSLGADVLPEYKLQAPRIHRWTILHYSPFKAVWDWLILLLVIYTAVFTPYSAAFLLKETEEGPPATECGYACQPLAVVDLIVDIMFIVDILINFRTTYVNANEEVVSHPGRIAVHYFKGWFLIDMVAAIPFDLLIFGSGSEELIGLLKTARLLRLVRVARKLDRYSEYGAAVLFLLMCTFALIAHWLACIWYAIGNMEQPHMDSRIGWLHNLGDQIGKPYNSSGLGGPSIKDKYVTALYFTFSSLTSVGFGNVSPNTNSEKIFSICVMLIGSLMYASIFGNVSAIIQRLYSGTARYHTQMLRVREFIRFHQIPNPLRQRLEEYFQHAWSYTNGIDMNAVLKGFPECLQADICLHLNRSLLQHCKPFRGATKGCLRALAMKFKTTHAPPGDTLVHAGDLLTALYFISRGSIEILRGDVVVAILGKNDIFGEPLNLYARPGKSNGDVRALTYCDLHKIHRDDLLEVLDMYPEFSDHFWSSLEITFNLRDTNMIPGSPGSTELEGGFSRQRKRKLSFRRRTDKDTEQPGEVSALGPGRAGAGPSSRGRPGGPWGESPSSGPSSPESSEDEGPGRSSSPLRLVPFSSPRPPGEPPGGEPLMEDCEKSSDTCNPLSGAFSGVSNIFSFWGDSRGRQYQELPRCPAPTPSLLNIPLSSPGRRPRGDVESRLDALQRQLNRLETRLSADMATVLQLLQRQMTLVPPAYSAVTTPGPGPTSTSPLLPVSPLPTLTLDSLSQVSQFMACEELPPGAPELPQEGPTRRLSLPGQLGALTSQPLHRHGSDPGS
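U2OS cells transduced with wild-type KCNH2 virus are loaded with FluxOr dye for 45 min, and thallium flux is measured in kinetic reads before and after stimulation buffer. Rate constants are normalized to DMSO controls.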
KCNH2 3.1 block – qHTS for Inhibitors of KCHN2 3.1: Mutant qHTS | U2OS KCNH2 3.1, thallium flux FluxOr; active compounds read low | AID 720553, 2013 | Potassium voltage-gated channel subfamily H member 2, brain isoform KCNH2 3.1 (human) | activity change, % (tested at about 1.8 µM) | 340,000 tested, 0.95% active;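 active = maximum activity change below -70%; inconclusive = maximum activity change from -70% to -50%; inactive = maximum activity change above -50%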;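 also: thallium influx rate constant from kinetic fluorescence after stimulation buffer; % is scaled to controls: 0 for no effect and ±100 for the full control effect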
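Thallium flux via FluxOr fluorescence (Red40 quencher, 45 min loading) in U2OS cells virally expressing the KCNH2 3.1 isoform (1.77 x 10^8 /mL virus, overnight at 37 C). Rate constants from 2-min kinetic reads post-stimulation, normalised to positive and negative controls.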
* = called active by the depositor; i = inactive; u = inconclusive; x = not tested or not shown; [ ] = remark or other dose. Shown are actives, neighbours in structure and some others; about 1.6% of the full set was active somewhere.

SMILES	gsp antagonist	GRP78 ERSR act	Akt phos inh	gsp ag	KCNH2 WT inh	KCNH2 3.1 block
Cn1c(=O)c(NCCc2ccccc2)c2c3c(cccc31)C(=O)c1ccccc1-2	12%	-6%	i	u	-70*	-83*
COc1cc(-n2cnnn2)ccc1S(=O)(=O)N1CCOCC1	7%	-1%	x	-31%	-106*	-144*
COc1cccc(NC(=O)COC(=O)c2c(NC(C)=O)sc(C)c2C)c1	14%	-3%	i	-22%	-73*	1
C#CCNC(=O)c1ccc(OCc2ccccc2)cc1Cl	-2%	2%	i	-6%	1	0
O=C(CCl)c1ccc2c(c1)CCCC2	x	6%	x	x	x	x
CCC(C(=O)Nc1nccs1)(C(F)(F)F)C(F)(F)F	32µM*	-3%	i	5%	2	22
C[C@H](CO)N1C[C@H](C)[C@@H](CN(C)C(=O)Nc2ccc3c(c2)OCO3)Oc2ccc(NC(=O)Nc3ccc(C(F)(F)F)cc3)cc2C1=O	0%	2%	i	x	-2	5
O=C(NC[C@@H]1CCCN2CCCC[C@H]12)c1cnn(-c2nccc(-c3ccco3)n2)c1C1CC1	x	-1%	x	x	x	x
Cc1n[nH]c(C)c1N1C(=O)c2cccc3c(Br)ccc(c23)C1=O	7%	-8%	-113%*	11%	-6	-1
CCN(CC)/[N+]([O-])=N/OCOC(=O)C(C)c1ccc(CC(C)C)cc1 (stereo not given)	x	-1%	x	x	x	x
CC(C)(C)NC(=O)c1ccc2c(c1)N(CC(=O)N1CCCCC1)C(=O)C(C)(C)O2	14%	0%	i	-6%[15.4 µM]	0	-19
O=S(=O)(c1cccc(Br)c1)N1CCN(c2ccnc3cc(Cl)ccc23)CC1	-20%	-4%	i	2%[15.4 µM]	34	x
COc1ccc(NC(=O)CSc2nc(=O)n(CCN3CCOCC3)c3c2CCC3)c(OC)c1	-6%	-5%	i	5%[15.4 µM]	-5	-3
CC1CCCCN1CC(=O)Nc1ccc(Oc2ccccc2)cc1 (stereo not given)	3%	3%	i	-2%	12	-89*
COc1ccccc1NC(=O)CN1CCN(CC(=O)Nc2ccc(OCc3ccccc3)cc2)CC1	-22%	-1%	i	4%	-25	-79*
CCOC(=O)c1c(NC(=O)CSc2nnnn2-c2ccccc2OCC)sc2c1CC(C)(C)NC2(C)C	-18%	-5%	i	6%[15.4 µM]	-19	-81*
OCC1(CCc2ccccc2)CCN(Cc2ccccc2Cl)CC1	19%	-3%	i	-9%[15.4 µM]	30	-80*
CC(C)(C)N1C(=O)[C@H]2[C@@H](c3ccc(Br)cc3)N3C(=O)N(c4cccc(F)c4)C(=O)[C@@]3(Cc3ccccc3)[C@H]2C1=O	-13%	-3%	i	21%	-1	0
CC(/C=N/NC(=O)c1ccc(CN2c3cccc4cccc(c34)S2(=O)=O)cc1)c1ccccc1 (stereo not given)	3%	-1%	i	0%	1	-84*
CCC(C)C1OC2(C=CC1C)CC1CC(C/C=C(\C)C(OC3CC(OC)C(OC4CC(OC)C(NC(C)=O)C(C)O4)C(C)O3)C(C)/C=C/C=C3\COC4C(O)C(C)=CC(C(=O)O1)C34O)O2 (stereo not given) (tested in a mixture with another compound)	x	-11%	x	x	x	x
COc1cc(NC(=O)CN2CCN(CC(=O)Nc3ccc(F)cc3)CC2)cc(OC)c1	x	-3%	x	x	x	x
O=C(CN1CCN(C(=O)N2CCOCC2)CC1)Nc1ccc(Br)cc1	9%	-3%	i	13%	-118*	-70*
COc1cccc(NC(=O)CN2CCN(CC(=O)Nc3ccc(F)cc3)CC2)c1	-4%	-3%	i	18%	-38	-85*
NC(=O)c1cc(S(=O)(=O)NCc2cccs2)cs1	4%	3%	i	11%	-13	-70*
COc1ccc(CN2CCC3(CCC(CNC(=O)c4ccnn4C)O3)CC2)c(C)c1C (stereo not given)	x	-3%	x	x	x	x
SMILES	gsp antagonist	GRP78 ERSR act	Akt phos inh	gsp ag	KCNH2 WT inh	KCNH2 3.1 block
Cc1c(C=O)c2ccccc2n1CC(=O)NCc1ccccc1	-2%	-2%	i	-3%[15.4 µM]	-2	35
CCOC(=O)CNC(=O)CSc1nc(-c2ccc(C)cc2)ns1	11µM*	2%	i	-29%[15.4 µM]	-13	1
CO/N=C(\C(=O)N[C@@H]1C(=O)N2C(C(=O)[O-])=C(C[n+]3cccc4c3CCCC4)CS[C@H]12)c1csc(N)n1	x	-3%	x	x	x	x
N#Cc1c(C(F)(F)F)cc(-c2cccc(Cl)c2)[nH]c1=O	35µM*	5%	i	4%	-5	2
COc1cccc(CCNc2ncnc3sc(C(=O)N4CCOCC4)c(C)c23)c1	x	-3%	x	x	x	x
CCCCSC1=C(C#N)C(c2ccccc2C)CC(=O)N1 (stereo not given)	16%	-5%	i	-5%	-311*	5
C=CCOC(=O)C(C#N)c1nc2ccccc2nc1N1CCN(Cc2ccc3c(c2)OCO3)CC1 (stereo not given)	-15%	-5%	i	1%	-111*	-103*
O=C(c1ccccc1)c1ccccc1N1C(=O)C=CC1=O	-13%	-14%	i	-9%[15.4 µM]	-4	1
CC(=O)N1CCC[C@H]1C(=O)N1CCc2c(cnc(C)c2CNC(=O)/C=C/c2cccs2)C1	x	-1%	x	x	x	x
Cc1ccnc2c(N)cccc12	x	3%	x	x	x	x
COc1ccc(CCN(C)CCCN2CC(c3ccccc3)CC2=O)cc1OC (stereo not given)	8%	-2%	i	28%	5	-88*
COc1ccc(N2CCN(c3cc(C)c4ccc(O)cc4n3)CC2)cc1	-5%	-3%	i	4%	36	-26
Cc1c(NS(C)(=O)=O)c(=O)n(-c2ccccc2)n1C	11%	-2%	i	9%	0	4
O=C(c1cc(=O)[nH]c2ccccc12)N1CCN(S(=O)(=O)c2ccc(Cl)cc2)CC1	-5%	-4%	i	u	-115*	-9
COc1cccc(C(=O)N(Cc2nc(-c3ccc(C)cc3)no2)C(C)C)c1	-5%	-4%	-100%*	-16%	2	10
Cc1cnc(SCc2ccccn2)nc1C1CCCN(C(=O)c2noc3c2CCCC3)C1 (stereo not given)	x	-3%	x	x	x	x
COc1cc(C2C(C#N)=C(N)Oc3cc(C)n(CCc4ccccc4)c(=O)c32)cc2c1OCO2 (stereo not given)	24%	-5%	-88%*	16%	6	-33

Bioassay records (PubChem)
